These results are taken from PubChem BioAssay AID864 (The Scripps Research Institute Molecular Screening Center, 2007).

The other results are listed elsewhere or left out. Values without a mark were called inactive. Rule as the data show it: active = activation above about 8.4%; inactive = the rest.

This assay addresses Galanin receptor type 2 (Homo sapiens) (UniProt O43603). The experiment in a line: GALR2 agonists, retest of hits, confirmation, cell-based (AID 864).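 Also: 0% = buffer-only vehicle wells and 100% = full reference agonist response.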 As to conditions: GALR2-expressing cells, agonist activation; at 5.6 µM; stronger effect = higher value.

Galanin receptor type 2 (Homo sapiens), sequence (O43603 whole entry, looked up): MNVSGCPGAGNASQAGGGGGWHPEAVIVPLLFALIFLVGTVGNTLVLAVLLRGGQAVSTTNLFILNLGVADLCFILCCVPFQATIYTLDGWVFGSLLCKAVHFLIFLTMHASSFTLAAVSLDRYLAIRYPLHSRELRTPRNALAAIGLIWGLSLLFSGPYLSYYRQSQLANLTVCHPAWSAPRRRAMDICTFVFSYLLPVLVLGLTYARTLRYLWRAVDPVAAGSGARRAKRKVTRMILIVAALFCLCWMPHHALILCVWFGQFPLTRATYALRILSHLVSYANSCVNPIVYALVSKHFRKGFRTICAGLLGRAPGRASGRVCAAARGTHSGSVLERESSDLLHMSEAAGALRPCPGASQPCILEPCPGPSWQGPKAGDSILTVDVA

Regarding `Cc1cccc(N2C(=O)NC(=O)/C(=C\c3cnn(-c4ccccc4)c3)C2=O)c1`, the activation is -0.18%.
